According to PubChem BioAssay AID1159580 (chemical genetic matrix, 2015):
Several values for one entry are separate records, joined by “and”; a condition that tells them apart may be missing. Equal entries are not always repeated. About 2,000 (36%) of roughly 5,500 compounds were called active. Another 18% or so got no clear call; they are omitted. Cut-off read from the data, not from the text of the source: active = normalized growth mostly below about 0.91 (no sharp cut-off); inconclusive = no clear call, values can overlap the other calls; inactive = mostly above about 0.92. This is one part of the list.

Assay: chemical genetic growth profiling, strain panel (AID 1159580);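 note: tested at 20 µM; growth read once vehicle control cultures reached saturation at 30 °C; 1 = growth at the plate median or of vehicle wells; lower values mean less growth of the strain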
Conditions: S. cerevisiae deletion strains, growth OD

Measured: normalized growth

O=C(O)CCC(=O)OC[C@@H](NC(=O)C(Cl)Cl)[C@H](O)c1ccc([N+](=O)[O-])cc1
inactive: locus YAL021C, strain ccr4, hits give low values 0.99 | locus YAL026C, strain drs2, hits give low values 0.993 | locus YAL030W, strain snc1, hits give low values 0.981 | locus YBL061C, strain skt5, hits give low values 0.971 | locus YBR009C, strain hhf1, hits give low values 0.956 | locus YBR021W, strain FUR4, hits give low values 1.02 | locus YBR023C, strain chs3, hits give low values 0.976 | locus YBR171W, strain sec66, hits give low values 0.962 | locus YBR229C, strain ROT2, hits give low values 0.951 | locus YBR231C, strain swc5, hits give low values 1 | locus YBR279W, strain paf1, hits give low values 0.989 | locus YCL011C, strain gbp2, hits give low values 0.942 | locus YCL016C, strain dcc1, hits give low values 0.953 | locus YCL029C, strain bik1, hits give low values 0.986 | locus YCL061C, strain MRC1, hits give low values 0.981 | locus YCL069W, strain vba3, hits give low values 0.982 | locus YCR088W, strain abp1, hits give low values 0.986 | locus YDL005C, strain med2, hits give low values 0.984 | locus YDL035C, strain GPR1, hits give low values 0.974 | locus YDL040C, strain nat1, hits give low values 0.996 | locus YDL074C, strain BRE1, hits give low values 0.98 | locus YDL101C, strain DUN1, hits give low values 0.995 | locus YDL134C, strain PPH21, hits give low values 0.964 | locus YDL185W, strain tfp1, hits give low values 0.96 | locus YDL192W, strain arf1, hits give low values 0.979 | locus YDR001C, strain nth1, hits give low values 0.975 | locus YDR069C, strain doa4, hits give low values 1.01 | locus YDR101C, strain arx1, hits give low values 0.963 | locus YDR137W, strain rgp1, hits give low values 0.963 | locus YDR150W, strain NUM1, hits give low values 0.982 | locus YDR159W, strain sac3, hits give low values 0.997 | locus YDR162C, strain NBP2, hits give low values 0.93 | locus YDR195W, strain ref2 1 | locus YDR297W, strain sur2, hits give low values 0.964 | locus YDR318W, strain mcm21, hits give low values 0.99 | locus YDR334W, strain swr1, hits give low values 0.945 | locus YDR335W, strain msn5, hits give low values 0.973 | locus YDR388W, hits give low values 0.983 | locus YDR392W, strain spt3, hits give low values 0.914 | locus YDR502C, strain sam2, hits give low values 0.991 | locus YEL003W, strain gim4, hits give low values 0.982 | locus YEL037C, strain rad23, hits give low values 0.991 | locus YEL061C, strain CIN8 (second series), hits give low values 0.987 | locus YEL061C, strain CIN8, hits give low values 0.988 | locus YER015W, strain faa2, hits give low values 0.989 | locus YER016W, strain bim1, hits give low values 0.988 | locus YER110C, hits give low values 0.964 | locus YER111C, strain swi4, hits give low values 0.982 | locus YER155C, strain BEM2 (second series), hits give low values 1.04 | locus YER155C, strain BEM2, hits give low values 0.989 | locus YER167W, strain BCK2, hits give low values 0.997 | locus YFR010W, strain ubp6, hits give low values 0.979 | locus YGL078C, strain dbp3, hits give low values 0.995 | locus YGL167C, strain pmr1, hits give low values 0.974 | locus YGL173C, strain kem1, hits give low values 0.967 | locus YGL227W, strain vid30, hits give low values 0.977 | locus YGL240W, strain doc1, hits give low values 1 | locus YGL248W, strain PDE1, hits give low values 1.01 | locus YGL253W, strain hxk2, hits give low values 0.968 | locus YGR135W, strain pre9, hits give low values 1.03 | locus YGR229C, strain SMI1, hits give low values 0.969 | locus YGR252W, strain gcn5, hits give low values 1.07 | locus YHR013C, strain ard1, hits give low values 0.955 | locus YHR027C, strain rpn1, hits give low values 0.956 | locus YHR030C, strain SLT2, hits give low values 0.974 | locus YHR079C, strain IRE1 (second series), hits give low values 0.989 | locus YHR079C, strain IRE1, hits give low values 0.961 | locus YHR094C, strain hxt1, hits give low values 0.979 | locus YHR129C, strain ARP1, hits give low values 0.982 | locus YHR142W, strain chs7, hits give low values 0.926 | locus YHR200W, strain rpn10, hits give low values 0.981 | locus YIL066C, strain RNR3, hits give low values 0.947 | locus YIL073C, strain SPO22, hits give low values 0.988 | locus YIL125W, strain kgd1, hits give low values 0.983 | locus YIR030C, strain dcg1, hits give low values 0.98 | locus YJL092W, strain hpr5, hits give low values 0.981 | locus YJL095W, strain BCK1 (second series), hits give low values 0.972 | locus YJL095W, strain BCK1, hits give low values 1.04 and 0.971 | locus YJL115W, strain asf1, hits give low values 0.969 | locus YJL129C, strain trk1, hits give low values 0.968 | locus YJL134W, strain LCB3, hits give low values 0.982 | locus YJL154C, strain vps35, hits give low values 0.975 | locus YJL164C, strain tpk1, hits give low values 0.968 | locus YJL166W, strain qcr8, hits give low values 0.964 | locus YJL168C, strain set2, hits give low values 0.983 | locus YJL187C, strain SWE1 (second series), hits give low values 1 | locus YJL187C, strain SWE1, hits give low values 0.975
